Test results from the supplement of paper PMC6555819.

These sequences were tested on PPARg homodimer (NR concentration 180 nM) (assay: PBM binding z-score (relative to random genomic background probes); higher = stronger binding; sequences stand for … in GC…GCGATTGACAGCGTAGAATGAAGG).
Summary of the method: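 Random background probes are the reference for binding z-scores. These scores derive from regression-normalized fluorescence on custom Agilent 4×180K protein-binding microarrays incubated 1 h with ligand-free nuclear receptor dimers. Binding was detected with antibodies against each partner (one per run).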
With TCAGACAGGTGAAGCTAACTCAGGTACGCAGTCG the PBM binding z-score was 0.616.
With TAGCCTTGGTCATGCGGGCCAGTATAGTGTCGGC the PBM binding z-score was -1.18.
GTACCAAGGTGAATAGGTCGTTAATGAGTAGGCG showed a PBM binding z-score of 1.46.
For GCTTGTAGATCAACGTTAAGAAAGACTAAGCTAA, the PBM binding z-score was -0.243.
TCTTGTAGATCAAAGGGTAAGAAAGCCGAAGCCT was tested, and the PBM binding z-score was -0.138.
Work on GCTGATAGGTCAACTGATGGTCAGCTAAAGCTCG yielded a PBM binding z-score of 4.6.
For CATACAGGGTCAGCTAGGGCAGAGTAGGGACGGC, the PBM binding z-score was 2.1.
Work on AGTCAAAGTTCAGGACGATGTAACGTAAAGCACG yielded a PBM binding z-score of 2.13.
Work on TCTAGTTGGTCACGGTGGTCACACACGACGGGTA yielded a PBM binding z-score of 0.94.
With CCGACTGGGGCAAGGTTGCCATAACGCACAGCCA the PBM binding z-score was 0.0482.
With CCTAGCGGGCCAGGGTCACTCAAGCATTTCGCTT the PBM binding z-score was 0.563.
In the case of AGAATGAGGTTGTACGTAGATCAGGGAAGAAAGT, the PBM binding z-score is reported as 0.226.
AGAATGAGGTTATACGTACATCAGGGAAGAAAGT was tested, and the PBM binding z-score was 0.736.
TGGAGTAGGTTAGGGGCATTCAGAATGGCGTCGA was tested, and the PBM binding z-score was 2.02.
CCTACTGGGCCATTCAGAGGCCATTGATCATATG was tested, and the PBM binding z-score was 0.212.
ATATGTAGGTTACGGGTCATTCAGGTTGGTTCGC gave a PBM binding z-score of 3.88.
TCGAGTAGGTTAGGGGTATTCAGAATGGCGTCGA gave a PBM binding z-score of 0.948.
CCTAGTTCGTCAAGGTCACACACGCTATAGGTAC showed a PBM binding z-score of 4.18.
TCTTTTAGTTGATTAGGGCAACCGAAACAGCGGA gave a PBM binding z-score of 1.2.
With GCTAGCAGGGCATTTGGGTCACTCAATGACGGGC the PBM binding z-score was 0.341.
Sequence TGAATGAGGTTATAAGATCGGGGAACGTTGCAAA has a PBM binding z-score of -0.104.
Sequence CGTCCCAGGTCAGAGAGGTCAGTGAATGCCGAGT has a PBM binding z-score of 3.01.
CAAACTAGGGCAAAGGTCAAAGTCGAGCCAACCA gave a PBM binding z-score of 4.12.
CGAACTAGGTCATTGACGGGACAGTGAATAGTAA was tested, and the PBM binding z-score was 1.5.
With TCTTGTAGATCAACAGGCGGTTAAGAAAGATCGA the PBM binding z-score was -0.291.
ACTATTAGGTGACTTAGGGCAACCGATACGACGC showed a PBM binding z-score of 0.861.
TCTGCTACGTCAGTTGGTCAGCTAACGAGCTGCC gave a PBM binding z-score of -2.23.
In the case of CTCGAAAGGTCGTGCTCAAGTGAGTATACCAAAC, the PBM binding z-score is reported as 1.8.
TAGCCTAGGTCATTCAGGGGCCAGGATAGAAAGC was tested, and the PBM binding z-score was 1.31.
For CCTCGGAGGACAACAGGAGGTGAGAGCTGCCAGA, the PBM binding z-score was -0.411.
With ACAGACAGGTGAGTGAAGGTAATTCAGCTGGACG the PBM binding z-score was -0.206.
With CTACCAAGGTGAACAAGCTCGTTGATTACTATTC the PBM binding z-score was 0.000283.
Sequence TAGCCTAGGTAATGCGGGCCAGTATAGTGTCGGC has a PBM binding z-score of -1.01.
CCTCGGAGGACAAAAGGAGGTCAGAGCTGCCAGA was tested, and the PBM binding z-score was 1.84.
With GCTTGTAGAGCAAGGTTAAGAAAGACTAAGCTAA the PBM binding z-score was -0.216.
Sequence TCATATAGGTAAAAGGAGAAAGTCGGTGTGGTAA has a PBM binding z-score of 0.959.
TCTAGCAGGCCAGAGGTTCACTCAAGAGGTACGG showed a PBM binding z-score of -0.59.
TCGAGTAGGTTCGGGGCATTCAGAATGGCGTCGA was tested, and the PBM binding z-score was -0.546.
In the case of TCTATTAGTTGATTAGGGCAACCTAAACAGCGGA, the PBM binding z-score is reported as 1.03.
Work on ATACCAAAGTGATCGTGAGGTCGTTGATACTAAC yielded a PBM binding z-score of 0.565.
